Experimental data published in PubChem BioAssay (NCATS).
The source made the active and inactive calls. The call rests on the fitted dose curve; in most records, active means well fitted curve in the direction sought with a large enough effect; inconclusive means small, poorly fitted or top-dose-only effect, or effect the other way, or another doubt; inactive means no such curve, though single readings can be large or run the other way.

What follows are molecules tested against Beta-2 adrenergic receptor (Homo sapiens) (UniProt P07550) (assay: qHTS validation assay of beta-arrestin-biased ligands of beta2-adrenergic receptor (AID 485366)). Conditions: cell-based beta-arrestin recruitment to ADRB2, qHTS; series mostly up to 46.1 µM.
Chain of Beta-2 adrenergic receptor (Homo sapiens) (P07550 whole entry, looked up): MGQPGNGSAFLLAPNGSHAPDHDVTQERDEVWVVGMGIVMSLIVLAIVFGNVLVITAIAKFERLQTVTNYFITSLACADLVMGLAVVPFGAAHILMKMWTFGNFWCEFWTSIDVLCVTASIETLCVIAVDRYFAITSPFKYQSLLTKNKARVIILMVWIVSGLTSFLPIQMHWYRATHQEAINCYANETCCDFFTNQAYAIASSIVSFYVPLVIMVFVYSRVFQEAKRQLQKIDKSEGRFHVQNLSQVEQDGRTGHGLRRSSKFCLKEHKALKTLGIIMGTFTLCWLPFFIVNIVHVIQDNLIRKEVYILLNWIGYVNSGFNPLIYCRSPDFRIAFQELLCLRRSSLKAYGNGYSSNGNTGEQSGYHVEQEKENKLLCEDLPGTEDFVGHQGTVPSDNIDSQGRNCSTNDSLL
Text: NIH Molecular Libraries Probe Production Network [MLPCN]
NIH Chemical Genomics Center [NCGC]
PI: Bryan Roth and Bob Lefkowitz
The concept of biased agonism is an emerging concept of molecular pharmacology which proposes that seven transmembrane receptors (7TMRs) or G protein-coupled receptors (GPCRs), exist in multiple signaling conformations and complexes and that ligands (either agonists or antagonists) can induce signaling biased responses for distinct signal transduction cascades.
Furthermore, accumulating evidence over the last decade has drawn attention to a novel function of beta-arrestins as signal transducers that scaffold various signaling molecules upon activation of 7TMRs. […] This beta-arrestin-biased signaling presumably leads to distinct physiological outcomes from those by G protein activation.
Additionally, the active receptor conformations which […] on this beta-arrestin signaling are likely different from those activating G protein signaling
The goal of this screening project will be to discover and optimize novel beta-arrestin-biased ligands for beta2-AR signaling. A luminescent cell-based assay for beta2-AR-mediated agonism, known as the Tango assay, has been validated in which ligand binding of a recombinant beta2-AR and subsequent recruitment of a recombinant beta-arrestin lead to the release of the transcriptional activator tTA, which upregulates transcription of a tTA-responsive luciferase gene. […] Compounds were screened as a concentration-titration series that ranged from 46 microM to 0.6 nM.
NCGC Assay Protocol Summary:
Tango cells were dispensed into white, solid, tissue-culture-treated 1536-well plates at 1500 cells/well in DMEM, containing 1% fetal bovine serum (FBS). Then, 23 nL of compounds or DMSO were delivered to each well using a pin tool. Plates were incubated at 37 degrees C, 5% CO2 for 18 hr. Then 2.5 uL luminescent substrate mix (in-house prepared: 150 mM Tris-Cl, pH 7.6, 3 mM MgCl2, 1% Triton X-100, 5 mM DTT, 0.5 mM CoA, 0.15 mM ATP, 0.44 mM D-luciferin, final concentrations) was added to each well. Plates were then incubated for 15 minutes at room temperature, and subsequently measured on a ViewLux plate reader for luminescent signal using a clear filter with a 10 second exposure and 2x binning. The %Activity was determined from the corrected luminescence values.
Concentration-response curves were fitted to the signals arising from the resulting luminescence. The concentration-effect curves were then classified based on curve quality (r2), response magnitude and degree of measured activity, and compounds were subsequently categorized based on their curve class.
Keywords: biased agonism, beta2-AR, beta-arrestin, GPCR, 7TMR, Tango, luminescence, MLSMR, MLPCN, NIH Roadmap, qHTS, NCGC

Row | SMILES | outcome
1 | CC1CC2C3CCC4=CC(=O)C=C[C@]4(C)[C@@]3(F)[C@@H](O)C[C@]2(C)[C@@]1(O)C(=O)CO (stereo partly specified) | inactive
2 | CC(=O)[C@H]1CC[C@H]2[C@@H]3CCC4=CC(=O)CC[C@]4(C)[C@H]3CC[C@]12C | inactive
3 | NC(=O)c1cccc(N)c1 | inactive
4 | CCCCS(=N)(=O)CCC(N)C(=O)O (stereo unspecified) | inactive
5 | Cc1ccc(S(=O)(=O)N[C@@H](Cc2ccccc2)C(=O)CCl)cc1 | inactive
6 | COc1cc2nc(N3CCCN(C)CC3)nc(NC3CCN(Cc4ccccc4)CC3)c2cc1OC | inactive
7 | CC1=C(C(=O)O)N2C(=O)[C@@H](NC(=O)C(N)c3ccccc3)[C@H]2SC1 (stereo partly specified) | inactive
8 | CCN(CC)CCn1c(=O)c(Cc2ccc(OC)cc2)nc2ccccc21 | inactive
9 | NC(=O)c1ccc2[nH]ccc2c1 | inactive
10 | N[C@@H](Cc1ccc(O)c(O)c1)C(=O)O | inactive
11 | COc1cc2ncnc(Nc3cccc(Cl)c3)c2cc1OC | inactive
12 | OCc1ccc(-c2nn(Cc3ccccc3)c3ccccc23)o1 | inactive
13 | Nc1nc(N)c2nc(CNc3ccc(C(=O)NC(CCC(=O)O)C(=O)O)cc3)cnc2n1 (stereo unspecified) | inactive
14 | O=C(O)C1CCCN(CCC=C(c2ccccc2)c2ccccc2)C1 (stereo unspecified) | inactive
15 | CCN1CCCC1CNC(=O)c1cc(S(N)(=O)=O)ccc1OC (stereo unspecified) | inactive
16 | CCN(CC)CC#CCOC(=O)C(O)(c1ccccc1)C1CCCCC1 (stereo unspecified) | inactive
